Measured values from PubChem BioAssay (NCATS).
Results filed as inconclusive are left out. The source made the active and inactive calls. Unless noted, the call rests on the fitted dose curve; in most records, active means well fitted inhibition curve with a large enough effect; inconclusive means small, poorly fitted or top-dose-only effect; inactive means flat fitted curve, though single readings scatter.

Key:
[1] = biological target: Glucocorticoid receptor (Homo sapiens) (UniProt P04150); test: GR-EFC Redistribution (AID 451; calls by dose curve); conditions: CHO-K1 GR-EFC translocation, beta-gal luminescence, 2 h
Chain of Glucocorticoid receptor (Homo sapiens) (P04150 whole entry, looked up, the tested form may be a part): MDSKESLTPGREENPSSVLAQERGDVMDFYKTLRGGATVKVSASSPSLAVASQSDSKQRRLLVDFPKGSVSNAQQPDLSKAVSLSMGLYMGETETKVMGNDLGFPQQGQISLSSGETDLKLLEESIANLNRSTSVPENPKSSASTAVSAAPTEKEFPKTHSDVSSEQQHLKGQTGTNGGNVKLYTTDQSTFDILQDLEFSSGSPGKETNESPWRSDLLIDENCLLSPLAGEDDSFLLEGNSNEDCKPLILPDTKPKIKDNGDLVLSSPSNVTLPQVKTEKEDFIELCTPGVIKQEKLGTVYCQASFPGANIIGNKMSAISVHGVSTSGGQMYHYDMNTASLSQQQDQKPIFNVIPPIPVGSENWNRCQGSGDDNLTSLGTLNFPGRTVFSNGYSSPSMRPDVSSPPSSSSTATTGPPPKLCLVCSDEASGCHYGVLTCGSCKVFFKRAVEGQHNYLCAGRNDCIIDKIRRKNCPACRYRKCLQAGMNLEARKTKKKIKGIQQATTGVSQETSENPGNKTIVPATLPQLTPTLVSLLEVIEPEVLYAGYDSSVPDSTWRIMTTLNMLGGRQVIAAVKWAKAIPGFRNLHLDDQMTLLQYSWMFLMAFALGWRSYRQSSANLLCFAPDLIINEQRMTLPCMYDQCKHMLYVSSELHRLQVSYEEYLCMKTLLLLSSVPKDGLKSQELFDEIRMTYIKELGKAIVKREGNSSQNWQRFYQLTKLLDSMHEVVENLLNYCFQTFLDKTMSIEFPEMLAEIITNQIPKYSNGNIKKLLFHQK
How it was run: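 CHO-K1 cells expressing nuclear EA and GR-ED fragments of b-gal; compounds titrated up to 46 uM final, 2 h at 37 C. GR nuclear translocation read as complemented b-gal luminescence after 1 h RT detection.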

AA1029 = test: qHTS profiling for inhibitors of Plasmodium falciparum proliferation (AID 504749); further: nearly all actives have a fitted effect of over 60% in size; conditions: P. falciparum in erythrocytes, SYBR Green DNA, 72 h; series mostly up to 12.8 µM
How it was run: (§1)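 SYBR Green fluorescence (ex 485 nm, em 535 nm) reports parasite DNA after 72 h compound exposure of infected red cells at 0.3% parasitemia, 2.5% hematocrit; signal normalized to 0.29 uM artemisinin and vehicle wells.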

ATS189 = test: as above; conditions: P. falciparum in erythrocytes, SYBR Green DNA, 72 h; series mostly up to 12.8 µM
How it was run: as §1

ATS95 = test: as above; conditions: P. falciparum in erythrocytes, SYBR Green DNA, 72 h; series mostly up to 12.8 µM
How it was run: as §1

CP237 = test: as above; conditions: P. falciparum in erythrocytes, SYBR Green DNA, 72 h; series mostly up to 12.8 µM
How it was run: as §1

CP252 = test: as above; conditions: P. falciparum in erythrocytes, SYBR Green DNA, 72 h; series mostly up to 12.8 µM
How it was run: as §1

CP260 = test: as above; conditions: P. falciparum in erythrocytes, SYBR Green DNA, 72 h; series mostly up to 12.8 µM
How it was run: as §1

CP265 = test: as above; conditions: P. falciparum in erythrocytes, SYBR Green DNA, 72 h; series mostly up to 12.8 µM
How it was run: as §1

CP286 = test: as above; conditions: P. falciparum in erythrocytes, SYBR Green DNA, 72 h; series mostly up to 12.8 µM
How it was run: as §1

JCK = test: as above; conditions: P. falciparum in erythrocytes, SYBR Green DNA, 72 h; series mostly up to 12.8 µM
How it was run: as §1

N140 = test: as above; conditions: P. falciparum in erythrocytes, SYBR Green DNA, 72 h; series mostly up to 12.8 µM
How it was run: as §1

PAD = test: as above; conditions: P. falciparum in erythrocytes, SYBR Green DNA, 72 h; series mostly up to 12.8 µM
How it was run: as §1

PC15 = test: as above; conditions: P. falciparum in erythrocytes, SYBR Green DNA, 72 h; series mostly up to 12.8 µM
How it was run: as §1

PC49 = test: as above; conditions: P. falciparum in erythrocytes, SYBR Green DNA, 72 h; series mostly up to 12.8 µM
How it was run: as §1

TAB113 = test: as above; conditions: P. falciparum in erythrocytes, SYBR Green DNA, 72 h; series mostly up to 12.8 µM
How it was run: as §1

TAB165 = test: as above; conditions: P. falciparum in erythrocytes, SYBR Green DNA, 72 h; series mostly up to 12.8 µM
How it was run: as §1

CP269 = test: as above; conditions: P. falciparum in erythrocytes, SYBR Green DNA, 72 h; series mostly up to 12.8 µM
How it was run: as §1

CP305 = test: as above; conditions: P. falciparum in erythrocytes, SYBR Green DNA, 72 h; series mostly up to 12.8 µM
How it was run: as §1

CP315 = test: as above; conditions: P. falciparum in erythrocytes, SYBR Green DNA, 72 h; series mostly up to 12.8 µM
How it was run: as §1

CP329 = test: as above; conditions: P. falciparum in erythrocytes, SYBR Green DNA, 72 h; series mostly up to 12.8 µM
How it was run: as §1

Measured: Potency
Potency means the concentration at half of the fitted maximal effect.

C1CCC(C(C[C@@H]2CCCCN2)C2CCCCC2)CC1
inactive: [1] > 20.6 µM

CC(=O)N(C[C@@H](C)C(=O)O)c1c(I)cc(I)c(N)c1I
inactive: [1] > 20.6 µM | AA1029 | ATS189 | ATS95 | CP237 | CP252 | CP260 | CP265 | CP286 | JCK | N140 | PAD | PC15 | PC49 | TAB113 | TAB165

Cc1ccnc(N)c1
inactive: [1] > 46 µM

O=C(OC[C@@H](O)CO)c1ccccc1Nc1ccnc2cc(Cl)ccc12
not listed: [1] | CP286 | PAD
inactive: all other assays above

CCC(=O)[C@@]1(C)[C@H](C)C[C@@H]2[C@@H]3CCC4=CC(=O)C=C[C@@]4(C)[C@H]3[C@H](O)C[C@]21C
active: [1] 0.00311 µM | CP237 3.55 µM
not listed: CP260 | CP286 | N140
inactive: all other assays above

CCOC(=O)O[C@]1(C(=O)COC(=O)CC)CC[C@@H]2[C@@H]3CCC4=CC(=O)C=C[C@@]4(C)[C@H]3[C@H](O)C[C@]21C
not listed: [1]
inactive: all other assays above

CO[C@@H]1CC[C@@]2(C)[C@@H](CC[C@@]3(C)[C@H]2CC=C2[C@H]4CC(C)(C)[C@H](O)[C@@H](OC(C)=O)[C@]4(CO)[C@H](O)C[C@]23C)[C@@]1(C)CO (tested in a mixture with another compound)
inactive: [1] > 20.6 µM

NCC[C@H](O)C(=O)N[C@H]1C[C@@H](N)[C@@H](O[C@H]2O[C@@H](CN)[C@@H](O)[C@@H](O)[C@@H]2O)[C@@H](O)[C@@H]1O[C@H]1O[C@@H](CO)[C@@H](O)[C@@H](N)[C@@H]1O
inactive: [1] > 20.6 µM

CCN(CC)CCOC(=O)[C@@H](c1ccccc1)C1CCCCC1
inactive: [1] > 20.6 µM

CCN(CC)[C@@H](C)CN1c2ccccc2Sc2ccccc21
inactive: [1] > 20.6 µM | CP269 | CP305 | CP315 | CP329 | JCK | PAD | PC15 | PC49

CO/N=C(\C(=O)N[C@@H]1C(=O)N2C(C(=O)O)=C(COC(N)=O)CS[C@@H]12)c1ccco1
inactive: [1] > 20.6 µM

FC(F)(F)c1ccccc1-c1ccc2ncnc(NC3CCNCC3)c2c1
inactive: [1] > 46 µM

CCOC(=O)Oc1c(OC)cc(C(=O)O[C@H]2C[C@H]3CN4CCc5c([nH]c6cc(OC)ccc56)[C@@H]4C[C@H]3[C@@H](C(=O)OC)[C@@H]2OC)cc1OC
active: CP237 3.16 µM | CP260 2.51 µM | CP286 2.51 µM | N140 3.55 µM | PAD 3.55 µM | TAB113 3.98 µM | TAB165 3.55 µM
inactive: [1] > 20.6 µM

CN(C/C=C\c1ccccc1)Cc1cccc2ccccc12
inactive: [1] > 20.6 µM | AA1029 | ATS189 | ATS95 | CP237 | CP252 | CP260 | CP265 | CP269 | CP305 | CP315 | CP329 | JCK | N140 | PAD | PC15 | PC49 | TAB113 | TAB165

C=Cc1c(C)c2cc3nc(cc4[nH]c(cc5nc(cc1[nH]2)C(C)=C5CCC(=O)O)c(CCC(=O)OC)c4C)[C@@]1(C)C3=CC=C(C(=O)OC)[C@H]1C(=O)OC (tested in a mixture with another compound)
active: AA1029 5.01 µM | ATS189 7.08 µM | ATS95 7.94 µM | CP237 5.01 µM | CP260 2.51 µM | CP265 10 µM | CP286 4.47 µM | N140 7.08 µM | PAD 1.41 µM | PC15 5.01 µM | PC49 5.01 µM | TAB113 1.78 µM | TAB165 6.31 µM
inactive: [1] > 20.6 µM | CP269 | CP305 | CP315 | CP329

Cc1onc(-c2c(F)cccc2Cl)c1C(=O)N[C@H]1C(=O)N2[C@H]1SC(C)(C)[C@H]2C(=O)O
inactive: [1] > 20.6 µM

O=c1cc(-c2cccc(O)c2)oc2cc(O)ccc12
inactive: [1] > 46 µM

C=C(C)[C@H]1CC[C@]2(C(=O)O)CC[C@]3(C)[C@@H](CC[C@H]4[C@@]5(C)CC[C@@H](O)C(C)(C)[C@@H]5CC[C@@]43C)[C@H]12
inactive: [1] > 20.6 µM

O[C@@](CCN1CCCCC1)(c1ccccc1)[C@@H]1C[C@H]2C=C[C@@H]1C2
inactive: [1] > 20.6 µM

CO[C@H]1[C@@H](OC(N)=O)[C@H](O)[C@@H](Oc2ccc3c(O)c(NC(=O)c4ccc(O)c(CC=C(C)C)c4)c(=O)oc3c2C)OC1(C)C
inactive: [1] > 20.6 µM | AA1029 | ATS189 | ATS95 | CP237 | CP252 | CP260 | CP265 | CP269 | CP286 | CP305 | CP315 | CP329 | JCK | N140 | PAD | PC15 | PC49 | TAB113 | TAB165
